We go through six compounds from PubChem BioAssay (NCATS).

Records with an inconclusive call do not appear. The source made the active and inactive calls. The call rests on the fitted dose curve; in most records, active means well fitted curve in the direction sought with a large enough effect; inconclusive means small, poorly fitted or top-dose-only effect, or another doubt; inactive means no such curve, though single readings can be large; an effect the other way counts as inactive or inconclusive.

The nature of assay [1]: qHTS of pediatric cancer cell lines to identify multiple opportunities for drug repurposing: Primary screen for control Hh wild type fibroblast cells (AID 1347106).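 Further: series mostly up to about 46 µM; a drop in luminescence marks cytotoxicity and a rise apparent proliferation; nearly all actives have a fitted effect of over 55% in size.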 A digest of the protocol:
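Viability after 48 h compound treatment at 37C, 500-1,000 cells/well, read as ATP luminescence with CellTiter-Glo. Primary screens used 11-point (MIPE, 0.78 nM-46 µM) or 8-point (NPC, 0.59 nM-46 µM) final concentrations; follow-up screens used 11-point dilutions.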
A general note: Quantitative high-throughput screening tests each substance at several concentrations.

Assay [2] is described as follows: qHTS of pediatric cancer cell lines to identify multiple opportunities for drug repurposing: Primary screen for Rh30 cells (AID 1347107). Further: series mostly up to about 46 µM; nearly all actives have a fitted effect of over 75% in size. Put shortly: (§1)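 Cells (500-1,000/well) rested 5 h, then received compounds for 48 h; metabolically active cells were measured by CellTiter-Glo luminescence. Final concentrations spanned up to 46 µM (MIPE, 11-point) or 0.59 nM-46 µM (NPC, 8-point) in primary screens, 11-point in follow-ups.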

The nature of assay [3]: qHTS of pediatric cancer cell lines to identify multiple opportunities for drug repurposing: Primary screen for MG 63 (6-TG R) cells (AID 1347105). Further: nearly all actives have a fitted effect of over 50% in size. Further: potency means the concentration at half of the fitted maximal effect. Put shortly: (§2)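 Cells seeded at 500-1,000 cells/well in growth media, rested 5 hours at 37 degrees C, 5% CO2, then dosed; MIPE compounds at 11-point (from 0.78 nM) and NPC at 8-point (from 0.59 nM) final concentrations. Viability by CellTiter-Glo luminescence after 48 hours.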

The nature of assay [4]: qHTS of pediatric cancer cell lines to identify multiple opportunities for drug repurposing: Primary screen for Rh41 cells (AID 1347108).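 Further: series mostly up to about 46 µM; luminescence drop marks cytotoxic hits; nearly all actives have a fitted effect of over 70% in size.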 A digest of the protocol:
as §2

The nature of assay [5]: qHTS of pediatric cancer cell lines to identify multiple opportunities for drug repurposing: Confirmatory screen for A673 cells (AID 1347110).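 Further: cells exposed to compound for 48 h before the viability read; nearly all actives have a fitted effect of over 65% in size.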 Further: potency means the concentration at half of the fitted maximal effect. A digest of the protocol: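 Viability was read as ATP luminescence (CellTiter-Glo) after 48 h of compound exposure at 37 C in A673 cells seeded at 500-1,000/well. Titrations reached 46 uM final, with 11 points in the confirmatory screen. Concentration-response curves were fitted directly.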

The nature of assay [6]: qHTS of pediatric cancer cell lines to identify multiple opportunities for drug repurposing: Confirmatory screen for BT-12 cells (AID 1347112). Further: nearly all actives have a fitted effect of over 55% in size. Further: potency means the concentration at half of the fitted maximal effect. Put shortly:
as §1

Assay [7] is described as follows: qHTS of pediatric cancer cell lines to identify multiple opportunities for drug repurposing: Confirmatory screen for NB-EBc1 cells (AID 1347115).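 Further: cells exposed to compound for 48 h before the viability read; nearly all actives have a fitted effect of over 45% in size.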 Put shortly: as §1
A short description of assay [8]: qHTS of pediatric cancer cell lines to identify multiple opportunities for drug repurposing: Confirmatory screen for BT-37 cells (AID 1347117). Further: nearly all actives have a fitted effect of over 55% in size. Further: potency means the concentration at half of the fitted maximal effect. A digest of the protocol:
as §1

Assay [9] is described as follows: qHTS of pediatric cancer cell lines to identify multiple opportunities for drug repurposing: Confirmatory screen for TC32 cells (AID 1347118).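 Further: cells exposed to compound for 48 h before the read; nearly all actives have a fitted effect of over 65% in size.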 Further: potency means the concentration at half of the fitted maximal effect. Put shortly: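 Measured quantity: luminescence from CellTiter-Glo, reflecting metabolically active TC32 cells following 48 h of compound. Curves came straight from multi-point titrations, with 8 or 11 points in primary and 11 in confirmatory screening.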

Assay [10] in a line: qHTS of pediatric cancer cell lines to identify multiple opportunities for drug repurposing: Confirmatory screen for MG 63 (6-TG R) cells (AID 1347119). Further: nearly all actives have a fitted effect of over 55% in size. Further: potency means the concentration at half of the fitted maximal effect. A digest of the protocol:
as §1

A short description of assay [11]: qHTS of pediatric cancer cell lines to identify multiple opportunities for drug repurposing: Confirmatory screen for control Hh wild type fibroblast cells (AID 1347121). Further: nearly all actives have a fitted effect of over 70% in size. Put shortly:
as §1

Assay [12] in a line: qHTS of pediatric cancer cell lines to identify multiple opportunities for drug repurposing: Confirmatory screen for RD cells (AID 1347124).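 Further: cells exposed to compound for 48 h before viability readout; nearly all actives have a fitted effect of over 65% in size.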 Further: potency means the concentration at half of the fitted maximal effect. Put shortly: as §1
A short description of assay [13]: qHTS of pediatric cancer cell lines to identify multiple opportunities for drug repurposing: Confirmatory screen for Saos-2 cells (AID 1347127). Further: nearly all actives have a fitted effect of over 60% in size. Further: potency means the concentration at half of the fitted maximal effect. Put shortly:
as §1

A short description of assay [14]: qHTS of pediatric cancer cell lines to identify multiple opportunities for drug repurposing: Confirmatory screen for NB1643 cells (AID 1347109). Further: nearly all actives have a fitted effect of over 45% in size. Further: potency means the concentration at half of the fitted maximal effect. Put shortly:
as §1

The nature of assay [15]: qHTS of pediatric cancer cell lines to identify multiple opportunities for drug repurposing: Confirmatory screen for LAN-5 cells (AID 1347113). Further: potency means the concentration at half of the fitted maximal effect; nearly all actives have a fitted effect of over 65% in size. Put shortly: as §1
Assay [16] is described as follows: qHTS of pediatric cancer cell lines to identify multiple opportunities for drug repurposing: Confirmatory screen for DAOY cells (AID 1347114). Further: nearly all actives have a fitted effect of over 65% in size. Further: potency means the concentration at half of the fitted maximal effect. Put shortly: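 Viability measured as metabolically active cells via CellTiter-Glo luminescence following 48 hours of compound exposure, 11-point dilutions in confirmatory testing. 500-1,000 cells/well plated 5 hours before dosing; controls were DMSO and 2.3 µM bortezomib.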

Assay [17] in a line: qHTS of pediatric cancer cell lines to identify multiple opportunities for drug repurposing: Confirmatory screen for U-2 OS cells (AID 1347122). Further: nearly all actives have a fitted effect of over 65% in size. Further: potency means the concentration at half of the fitted maximal effect. Put shortly:
as §1

Assay [18] can be described thus: qHTS of pediatric cancer cell lines to identify multiple opportunities for drug repurposing: Confirmatory screen for Rh41 cells (AID 1347123). Further: potency means the concentration at half of the fitted maximal effect; nearly all actives have a fitted effect of over 60% in size. A digest of the protocol:
as §1

Assay [19] can be described thus: qHTS of pediatric cancer cell lines to identify multiple opportunities for drug repurposing: Confirmatory screen for OHS-50 cells (AID 1347128). A digest of the protocol:
as §1

Turning to `O=C1NC2CCCCN2C12CCN(CCCN1c3ccccc3CCc3ccc(Cl)cc31)CC2` (stereo unspecified), the Potency result in assay [1] and in assay [2] was “inactive” each time.
In the case of `Cc1ccc(C(=O)Oc2ccc(C(O)CNC(C)(C)C)cc2OC(=O)c2ccc(C)cc2)cc1` (stereo unspecified), the Potency result in assay [3], in [1], in assay [2], in assay [4], in assay [6] and in [7] was “inactive” in each case. Further, the Potency entry in assay [8], in [10], in assay [11], in assay [12] and in assay [13] was “inactive” throughout. Moreover, the Potency in [5] was 92.8 nM (active); in [9] it was 5220 nM (active).
On to `CCC1=C[C@@H]2CN(C1)Cc1c([nH]c3ccccc13)[C@@](C(=O)OC)(c1cc3c(cc1OC)N(C)[C@H]1[C@@](O)(C(=O)OC)[C@H](OC(C)=O)[C@]4(CC)C=CCN5CC[C@]31[C@@H]54)C2`, for which the Potency in assay [3] is 21.1 nM (active); in assay [14] it was 104 nM (active); in assay [5], 11.7 nM (active); in assay [6], 52.2 nM (active); in [15], 329 nM (active); in assay [16] it was 32.9 nM (active). For the same compound, the Potency in assay [8] is 26.1 nM (active); in assay [9], 16.5 nM (active); in assay [10], 23.3 nM (active); in assay [17] it was 185 nM (active); in assay [12], 29.3 nM (active); in assay [13] it was 18.5 nM (active). Besides, the Potency result in assay [2] and in [11] was “inactive” throughout.
In the case of `CC(C)C[C@@H]1[C@H](c2ccccc2)OC(=O)N1CCCN1CCCCCC1`, the Potency entry in [1], in [2] and in assay [4] was “inactive” in each case.
Regarding `CC(C)(C)c1nnc(NS(=O)(=O)c2ccccc2)s1`, the Potency entry in assay [2] and in [4] was “inactive” each time.
Take `CCC(=O)O[C@]1(C(=O)COC)[C@@H](C)C[C@H]2[C@@H]3CCC4=CC(=O)C=C[C@]4(C)C3(F)[C@@H](O)C[C@@]21C` (stereo partly specified): the Potency result in assay [3], in assay [1], in assay [2], in assay [4], in [14] and in assay [5] was “inactive” in each case. Also, the Potency entry in assay [6], in assay [16], in [7], in [8], in [9] and in assay [11] was “inactive” in each case. For the same compound, the Potency entry in assay [17], in assay [12] and in assay [19] was “inactive” throughout. The Potency in [10] was 26100 nM (active); in assay [18] it was 16500 nM (active).
